# According to PubChem BioAssay (Tox21):
# Several values for one entry are separate records, joined by “and”; a condition that tells them apart may be missing. Equal values may be shown once. A structure can be active in one record and inactive in another. Activity calls are given as the source filed them. Entries that show only a call come without a potency. Unless noted, calls follow the shape of the dose curve; as a rule, active = well fitted curve in the direction sought with a large enough effect in the repeat runs; inconclusive = weak or mixed curves; inactive = no such curve, though single readings can be large; an effect the other way counts as inactive or inconclusive.
# Columns and labels:
# [1] = qHTS assay to identify small molecule antagonists of the thyroid receptor (TR) signaling pathway - cell viability counter screen (AID 743064); also: nearly all actives have a fitted effect of over 50% in size; also: potency is read from the fitted curve at half-maximal effect
# Outline: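 CellTiter-Fluor readout, 30 min at 37 °C/5% CO2, following 23.5 h incubation of GH3.TRE-Luc cells with test compound and 1 nM T3 (final).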
# [2] = qHTS assay to identify small molecule antagonists of the thyroid receptor (TR) signaling pathway (AID 743065); also: nearly all actives have a fitted effect of over 55% in size; also: potency is read from the fitted curve at half-maximal effect
# Outline: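 GH3.TRE-Luc rat pituitary cells (two TREs driving luciferase) were dosed with compound, then stimulated with 1 nM T3 (final) for 23.5 h at 37 C. ONE-Glo luminescence was the read-out, with CellTiter-Fluor fluorescence as the cytotoxicity counter-screen.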
# [3] = tested on: thyroid hormone receptor (rat, GH3 cells); assay: qHTS assay to identify small molecule agonists of the thyroid receptor (TR) signaling pathway (AID 743066; calls by dose curve)
# [4] = target: Estrogen receptor (Homo sapiens) (UniProt P03372); assay: qHTS assay to identify small molecule antagonists of the estrogen receptor alpha (ER-alpha) signaling pathway (AID 743069; active = well fitted curve in the direction sought with a large enough effect in the signal ratio in the repeat runs, not every such curve was filed as active; inconclusive = weak or mixed curves, or effect the other way; inactive = no such curve, though single readings can be large or run the other way; the % refers to the signal ratio; also: potency is read from the fitted curve at half-maximal effect)
# Estrogen receptor (Homo sapiens), sequence (P03372 whole entry, looked up): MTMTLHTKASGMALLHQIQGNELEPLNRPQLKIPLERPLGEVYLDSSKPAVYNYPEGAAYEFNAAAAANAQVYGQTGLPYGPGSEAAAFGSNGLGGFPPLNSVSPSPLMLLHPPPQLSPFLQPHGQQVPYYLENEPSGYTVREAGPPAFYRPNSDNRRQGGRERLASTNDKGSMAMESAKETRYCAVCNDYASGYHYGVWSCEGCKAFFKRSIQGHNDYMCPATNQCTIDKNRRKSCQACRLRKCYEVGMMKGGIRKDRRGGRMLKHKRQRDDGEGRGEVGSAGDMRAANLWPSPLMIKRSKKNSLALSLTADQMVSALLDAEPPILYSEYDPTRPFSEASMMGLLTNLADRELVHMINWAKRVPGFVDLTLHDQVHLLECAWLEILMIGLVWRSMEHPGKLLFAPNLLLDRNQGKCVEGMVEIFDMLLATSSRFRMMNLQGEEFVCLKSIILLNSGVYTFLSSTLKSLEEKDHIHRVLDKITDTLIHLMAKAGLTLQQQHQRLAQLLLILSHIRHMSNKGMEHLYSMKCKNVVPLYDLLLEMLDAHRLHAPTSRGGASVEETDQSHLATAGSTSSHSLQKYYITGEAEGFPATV
# Outline: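 Reporter cells (ER-alpha-bla, HEK293 background) are conditioned overnight in stripped-serum medium (2% charcoal-stripped FBS). Compound and 17beta-estradiol exposure runs 18 hr at 37C, 5% CO2.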
# [5] = qHTS assay to identify small molecule antagonists of the estrogen receptor alpha (ER-alpha) signaling pathway - cell viability counter screen (AID 743074; calls by dose curve;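 also: HEK293 cells carrying ER-alpha-UAS-bla reporter stimulated with 17beta-estradiol; nearly all actives have a fitted effect of over 45% in size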; also: potency is read from the fitted curve at half-maximal effect)
# [6] = target: Estrogen receptor (Homo sapiens) (UniProt P03372); assay: qHTS assay to identify small molecule agonists of the estrogen receptor alpha (ER-alpha) signaling pathway (AID 743075; calls by dose curve;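 also: HEK293 GripTite cells with ER-alpha and UAS-driven beta-lactamase reporter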; also: potency is read from the fitted curve at half-maximal effect)
# [7] = target: Estrogen receptor (Homo sapiens) (UniProt P03372); assay: qHTS assay to identify small molecule agonists of the estrogen receptor alpha (ER-alpha) signaling pathway using the BG1 cell line (AID 743079); also: nearly all actives have a fitted effect of over 20% in size; also: potency is read from the fitted curve at half-maximal effect
# [8] = qHTS assay to identify small molecule antagonists of the estrogen receptor alpha (ER-alpha) signaling pathway using the BG1 cell line (AID 743080; calls by dose curve;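 also: BG1 cells stimulated with 17beta-estradiol alongside compound; nearly all actives have a fitted effect of over 25% in size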; also: potency is read from the fitted curve at half-maximal effect); conditions: BG1Luc4E2 ERE-luciferase antagonist mode, luminescence; activity change, negative = inhibition: at 70.3 µM (top of the series) unless noted
# Outline: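 Quantitative HTS on the Tox21 10K library: BG1 cells with endogenous ER-alpha and ERE-luciferase reporter, 17beta-estradiol stimulation, 21.5 h compound exposure, luminescence endpoint with parallel fluorescence cytotoxicity counter-read.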
# [9] = qHTS assay to identify small molecule antagonists of the estrogen receptor alpha (ER-alpha) signaling pathway using the BG1 cell line - cell viability counter screen (AID 743081);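 also: compound given together with 17beta-estradiol as the ER stimulus; nearly all actives have a fitted effect of over 45% in size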; also: potency is read from the fitted curve at half-maximal effect
# Aromatase (Homo sapiens) = Aromatase (Homo sapiens) (UniProt P11511); assay: qHTS assay to identify aromatase inhibitors (AID 743083); also: nearly all actives have a fitted effect of over 55% in size; also: potency is read from the fitted curve at half-maximal effect
# Aromatase (Homo sapiens), sequence (P11511 whole entry, looked up): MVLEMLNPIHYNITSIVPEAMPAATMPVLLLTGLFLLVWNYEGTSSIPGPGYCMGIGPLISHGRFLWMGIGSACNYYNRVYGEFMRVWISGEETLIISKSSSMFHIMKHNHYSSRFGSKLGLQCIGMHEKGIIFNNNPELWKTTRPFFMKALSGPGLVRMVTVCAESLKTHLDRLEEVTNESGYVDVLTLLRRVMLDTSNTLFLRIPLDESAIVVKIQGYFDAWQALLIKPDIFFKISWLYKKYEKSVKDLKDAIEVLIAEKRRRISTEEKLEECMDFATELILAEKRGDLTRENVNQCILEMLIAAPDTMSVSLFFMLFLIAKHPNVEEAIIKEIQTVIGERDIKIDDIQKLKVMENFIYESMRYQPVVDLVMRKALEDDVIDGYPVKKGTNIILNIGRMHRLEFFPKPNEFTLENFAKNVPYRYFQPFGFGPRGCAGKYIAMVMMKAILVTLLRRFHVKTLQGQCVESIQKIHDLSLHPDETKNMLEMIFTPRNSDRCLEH
Structure (SMILES),Potency [1],Potency [2],Potency [3],Potency [4],Potency [5],Potency [6],Potency [7],Potency [8],Potency [9],Potency (Aromatase (Homo sapiens)),"activity change, negative = inhibition [8]"
CCNc1nc(Cl)nc(NCC)n1,inactive,inactive,inactive,inactive,inactive,inactive,inactive,inactive,inactive,inactive,
Cc1cc(Cl)ccc1N,inactive,inactive,inactive,,inactive,,,,inactive,inactive,
C[C@]12CCC(=O)C=C1CC[C@@H]1[C@@H]2CC[C@]2(C)C(=O)CC[C@@H]12,inactive,60.1 µM (active),inactive,,inactive,27.1 µM [activator] (active) and inactive,1.5 µM (active) and 4.25 µM (active) and 4.33 µM (active),inactive,inactive,inactive,
CC(=O)[O][Hg][c]1ccccc1,596 nM (active) and 241 nM (active) and 386 nM (active),422 nM (active) and 215 nM (active) and 217 nM (active),inactive,6.16 µM [inconclusive] (active),5.35 µM (active) and 2.43 µM (active) and 5.49 µM (active),26.8 µM [inconclusive] (active) and 34.4 µM [inconclusive] (active) and 1.1 µM [fluorescent] (active),,,2.98 µM (active) and 3.04 µM (active) and 4.33 µM (active),3.35 µM (active) and 1.36 µM (active) and 686 nM (active),
Nc1ccc(-c2ccc(N)c(Cl)c2)cc1Cl,30.8 µM (active) and 18 µM (active) and 30.6 µM (active),27.4 µM (active) and 10.1 µM (active) and 17.2 µM (active),inactive,27.7 µM [inhibitor] (active),inactive and 17.4 µM (active),24.7 µM [inconclusive] (active) and 20.4 µM [inconclusive] (active) and 54.9 µM [inconclusive] (active),9.04 µM (active) and 6.86 µM (active),64 µM (active),inactive,,
O=C(O)C(Cl)(Cl)Cl,inactive,inactive,inactive,,inactive,,,,inactive,inactive,
CCCCCCCCCCCC(=O)O,inactive,,inactive,,inactive,,,,inactive,,
Oc1ccccc1-c1ccccc1,inactive,,inactive,inactive,inactive,inactive,inactive,inactive,inactive,inactive,
O=P1(N(CCCl)CCCl)NCCCO1 (centres undefined),inactive,,inactive,inactive,inactive,inactive,inactive and 27.3 µM (active),inactive,inactive,inactive,
O=C(O)c1ccccc1O,inactive,,inactive,,inactive,,,,inactive,,
Nc1ccccc1,inactive,,inactive,,inactive and 24.5 µM (active),,,,inactive,inactive,
O=S(=O)(O)O,inactive,,,,inactive,,,,inactive,inactive,
CC(=O)O,inactive,,inactive,,inactive,,,,inactive,inactive,
CCCCn1cc[n+](C)c1,inactive,inactive,inactive,,inactive,,,,inactive,inactive,
CCCC[n+]1ccc(C)cc1,inactive and 30.5 µM (active),,inactive,,inactive and 48.7 µM (active),,,,inactive,inactive and 19.4 µM (active),
CCCCCCCCCCCCCCCCn1cc[n+](C)c1,,,inactive,,,,,,inactive and 49 µM (active) and 27.4 µM (active),,
CCCCCCCCCCCCOS(=O)(=O)O,inactive,,inactive,,inactive,,,,inactive,,
O=c1[nH]c(=O)n(Cl)c(=O)n1Cl,inactive,,inactive,,inactive,,,,inactive,inactive,
CCCCCCCCn1cc[n+](C)c1,54.4 µM (active),27.3 µM (active) and 54.9 µM (active),inactive,,,,,,inactive,34.3 µM (active) and 27.5 µM (active) and 55 µM (active),

Structure (SMILES),Potency [1],Potency [2],Potency [3],Potency [4],Potency [5],Potency [6],Potency [7],Potency [8],Potency [9],Potency (Aromatase (Homo sapiens)),"activity change, negative = inhibition [8]"
Oc1cccc2cccnc12,,,inactive,,inactive,,,,inactive,,
COCC(=O)N(c1c(C)cccc1C)C(C)C(=O)OC (centres undefined),inactive,,,inactive,inactive,inactive,inactive,inactive,inactive,inactive,
CCCn1cc[n+](C)c1,inactive,,,,inactive,,,inactive,inactive,inactive,
O=[N+]([O-])O,inactive,,,,inactive,,,,inactive,inactive,
CN(C)[C@@H]1C(=O)C(C(N)=O)=C(O)[C@@]2(O)C(=O)C3=C(O)c4c(O)cccc4[C@@](C)(O)[C@H]3[C@H](O)[C@@H]12,inactive,,inactive,,inactive,,,,inactive,inactive,
CCCC[n+]1ccccc1C,inactive,,,,inactive,,,,inactive,inactive,
O=C(O)CC(O)(CC(=O)O)C(=O)O,inactive,inactive,inactive,,inactive,,,,inactive,inactive,
CNC,inactive,,,,inactive,,,inactive,inactive,inactive,
CCC[N+]1(C)CCCC1,inactive,,,,inactive,,,,inactive,,
CCCCCCn1cc[n+](C)c1,inactive,inactive,inactive,,,,,,inactive,inactive,
CC[n+]1ccccc1,inactive and 34.1 µM (active),,inactive,,inactive,,,inactive,inactive and 30.4 µM (active),inactive and 54 µM (active),
C[N+](C)(C)Cc1ccccc1,inactive,,inactive,inactive,inactive,inactive,inactive,inactive,inactive,inactive,
COP(=O)(OC)C(O)C(Cl)(Cl)Cl (centres undefined),inactive,inactive,inactive,,inactive,,,,inactive,inactive,
CCCC[N+]1(C)CCCC1,inactive,inactive,inactive,,inactive,,,,inactive,inactive,
O=C(O)COc1ccc(Cl)cc1Cl,inactive,,,,inactive,,,,inactive,,
CCCCCCCCCCn1cc[n+](C)c1,,,,,,,,,,,-3.71% [at 95 µM] (active)
CCn1cc[n+](C)c1C,inactive,,,,inactive,,,,inactive,inactive,
O=c1nc(O)n(Cl)c(=O)n1Cl,inactive,,inactive,,inactive,,,,inactive,inactive,
O=C(O)CCl,inactive,inactive,inactive,,inactive,,,,inactive,inactive,
